Test results published in PubChem BioAssay AID1508637 (National Center for Advancing Translational Sciences (NCATS), 2021).
Records with an inconclusive call do not appear. Active and inactive are the calls of the source. Calls follow the shape of the dose curve; as a rule, active = well fitted inhibition curve with a large enough effect; inconclusive = small, poorly fitted or top-dose-only effect; inactive = flat fitted curve, though single readings scatter. Starred links: 1 amine or outer side, 2 acyl side, 3 side chain; linkers in the order of their positions; H or OH if unused. Non-standard residues stand in square brackets, D forms with d. Residues, ends and D or L forms follow the SMILES beside them. X1 = O=C([C@@H](CC(O)CCl)O[*:1])[*:2]; aIle = CC[C@@H](C)[C@H](N)C(=O)O; NMeV = CN[C@H](C(=O)O)C(C)C; NMeA = CN[C@@H](C)C(=O)O; βAla = NCCC(=O)O

Experiment: qHTS for characterization and localization of zebrafish homologs of the human ABCB1 multidrug transporter: empty vector transfected cells
Conditions: empty vector transfected control cells, CellTiter-Glo luminescence viability, 72 h
From the text: The zebrafish has emerged as a potential model to study the blood-brain barrier (BBB) given its similarities with mammalian systems. However, little information has been available with regard to homologous ATP-binding cassette transporters expressed at the zebrafish BBB. Two transporters that are highly expressed at the human BBB are P-glycoprotein (P-gp, encoded by the ABCB1 gene) and ABCG2 (encoded by the ABCG2 gene). In this study, we focus on characterization of P-gp homologs in the zebrafish, which has two genes that are homologous to human ABCB1 - abcb4 and abcb5. We generated stably-transfected cell lines to determine their substrate specificities. […] Zebrafish abcb4 also colocalized with claudin 5 expression in brain endothelial cells.
A high-throughput screen was performed as previously described on empty vector transfected cells, P-gp-overexpressing MDR-19 cells and cells transfected with full-length zebrafish abcb4 (ZF Abcb4) or abcb5 (ZF Abcb5). Briefly, cells were plated into 1536-well plates at a density of 500 cells/well in 5 uL media. P-gp substrate compounds (approximately 90) selected from our previous study were then added at varying concentrations using a 1536-head pin tool (Kalypsis, San Diego, CA) and plates were incubated at 37C in 5% CO2 for 72 h. CellTiter-Glo reagent (Promega) was dispensed into the wells, incubated for 5 min and luminescence was read on a ViewLux instrument (Perkin-Elmer).
Cytotoxic compounds were defined as those that yielded a curve class of -1.1, -1.2, -2.1, -2.2, -2.3, or -2.4, a maximum response of >50% and an AC50 of < 10 uM. All compounds from screening analysis were tested in Vector (empty vector control), MDR-19 (P-gp overexpressing), zebrafish abcb4 (ZF Abcb4) and abcb5 (ZF Abcb5) expression cell lines.
1. Tobie D Lee, Olivia W Lee, Kyle R Brimacombe, Lu Chen, Rajarshi Guha, Sabrina Lusvarghi, Bethilehem G Tebase, Carleen Klumpp-Thomas, Robert W Robey, Suresh V Ambudkar, Min Shen, Michael M Gottesman, Matthew D Hall. A High-Throughput Screen of a Library of Therapeutics Identifies Cytotoxic Substrates of P-glycoprotein. […]
In the case of `CC[C@@H](C)[C@@H]1NC(=O)[C@@H]2CCCN2C(=O)[C@@H](CC(O)CCl)OC(=O)CCNC(=O)[C@H](C)N(C)C(=O)[C@H](C(C)C)N(C)C1=O` (stereo partly drawn) (cyclo([NMeA][βAla][X1]P[aIle][NMeV])), the Potency was 1390 nM (active).
In the case of `C[C@@H]1[C@@H](CC(C[C@H]2O[C@@H]3O[C@]4(C)CC[C@@H]5[C@H](C)CC[C@@H]([C@H]2C)[C@@]35OO4)C[S+](=O)([O-])c2ccc(COC(=O)N(C)C)cc2)O[C@@H]2O[C@]3(C)CC[C@H]4[C@H](C)CC[C@@H]1[C@@]24OO3` (stereo partly drawn), the Potency was 264 nM (active).
In the case of `C=CCON=C(C[C@H]1O[C@@H]2O[C@]3(C)CC[C@@H]4[C@H](C)CC[C@@H]([C@H]1C)[C@@]24OO3)[C@H]1O[C@@H]2O[C@]3(C)CC[C@H]4[C@H](C)CC[C@@H]([C@@H]1C)[C@@]24OO3`, the Potency was 187 nM (active).
